This is a sample that favours compounds with a hit; in the whole collection about 19% have one here.
MARV entry inh = inhibitors of Marburg virus binding or cell entry | Potency, µM (doses to about 37.8 µM), hits mostly inhibitors | Marburg virus pseudotyped entry inhibition, cell reporter | AID 540276 | actives 1.8% (n = 300,000); calls by dose curve; tested in HEK293 cells
LASV entry inh = Lassa virus entry inhibition; Lassa virus pseudotype entry inhibition, cell reporter; AID 540256; Potency, µM (titrated, usually from 37.9 µM), hits mostly inhibitors; actives 1.2% (n = 300,000); calls by dose curve; tested in HEK293 cells; further: nearly all actives have a fitted effect of over 50% in size
Pf growth 96h = P. falciparum growth inhibition at 96 hours; P. falciparum luciferase reporter growth, 96 h; Potency, µM (top dose mostly 28.7 µM), usual class: inhibitors; actives 6.9% (n = 320,000)
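Delayed-death screen, second-generation endpoint: infected erythrocytes, 2% hematocrit, 0.05% parasitemia final; 96 hours at 37 C, 5% CO2; luciferase detection reagent; luminescence decrease equals reduced growth.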
Cycloheximide cs = counter-screen hit for Shiga toxin inhibitors, cycloheximide; cell reporter, cycloheximide protein synthesis inhibition counterscreen; max response, %; actives 12% (n = 300,000); AID 2314; in the data active means max response mostly above about 13%, no sharp cut-off; inactive means mostly below about 14%; further: read at 38.3 µM for the half of the compounds with a filed dose
Pf growth 48h = inhibits P. falciparum growth in the first generation, 48 h. P. falciparum luciferase growth in erythrocytes, 48 h. Potency, µM (highest dose often 28.7 µM), hits mostly inhibitors. actives 5.9% (n = 310,000). AID 504832
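Cell-based growth assay: transgenic P. falciparum expressing firefly luciferase, cultured in red cells within RPMI 1640 containing 0.5% w/v Albumax, 24 mM bicarbonate and gentamycin. A drop in luciferase activity indicates inhibition.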
Shiga toxin inh = Shiga toxin inhibition. Vero cells, Shiga toxin protein synthesis inhibition reporter. inhibition, % at 38.7 µM. actives 9.2% (n = 290,000); in the data active means inhibition mostly above about 28%, no sharp cut-off; inactive means mostly below about 43%
Hits are given with their value; . = inactive; ? = inconclusive; / = no result given; + = active, no number; ! = a repeat was not active. Unless noted, the call rests on the fitted dose curve; in most records, active means well fitted inhibition curve with a large enough effect; inconclusive means small, poorly fitted or top-dose-only effect, or another doubt; inactive means no such curve, though single readings can be large or run the other way.

SMILES | MARV entry inh | LASV entry inh | Pf growth 96h | Cycloheximide cs | Pf growth 48h | Shiga toxin inh
CC(=O)Nc1ccc(Nc2cc(C)nc3c(-c4ccccc4)cnn23)cc1 | ? | ? | . | 34 | . | 71
CC(C)(C)NS(=O)(=O)c1ccc(CCC(=O)Nc2ccc3c(c2)OCO3)cc1 | . | ? | ? | . | / | .
Cc1nc(COC(=O)c2c(C)nn(-c3ccccc3)c2C)cs1 | . | . | ? | 35 | . | 100
CCOC(=O)[C@@H]1[C@H]2COc3cc(OC)ccc3[C@@H]2N2C(=O)N(c3ccc(Cl)cc3)C(=O)[C@@]12C | / | / | ? | 16 | ? | 29
CC(C)CC(=O)Nc1ccc(Nc2ccccc2)cc1 | ? | 3.55µM | . | . | . | 36.3
Cc1nn2c(-c3ccc(Cl)cc3Cl)nnc2s1 | . | . | . | . | . | .
COC(=O)c1ccc(/C=N/NC(=O)c2ccccc2Cl)cc1 | . | ? | . | 42 | . | 47
CC(C)c1ccc(C(=O)NNC(=O)C2C3CCC(C3)C2C(=O)O)cc1 (centres undefined) | / | / | . | 39 | . | 101
CC(=NNC(=S)N(Cc1ccccn1)Cc1ccccn1)c1cnccn1 | ? | 2.82µM | / | / | / | /
Cc1cc2c(SCC(=O)Nc3ccccc3O)ncnc2s1 | . | . | / | / | / | /
CN(C)c1ccc(/C=C/C(=O)c2ccc3c(c2)OCCO3)cc1[N+](=O)[O-] | ? | . | . | 43 | . | +
COc1ccc(CCn2c(=N)c(S(=O)(=O)c3ccc(C)cc3)cc3c(=O)n4ccccc4nc32)cc1 | / | / | 3.7µM | . | 5.22µM | .
CCOc1ccc(CN2CCC(C(=O)Nc3cccc(-c4ccn[nH]4)c3)CC2)cc1Cl | / | / | ? | 24 | ? | 43
Cc1cccn2c(=O)c3cc(C#N)c(=N)n(Cc4cccnc4)c3nc12 | . | . | / | / | / | /
COC(=O)CN1C(=S)N(Cc2ccccc2)C(=O)C1CC(=O)Nc1ccc(OC)cc1 (centres undefined) | . | . | . | . | 4.1µM | .
O=C(Oc1ccc2ccc(=O)oc2c1)C1CCCCC1 | . | . | . | . | . | .
Cc1cc(C2C(=O)CC(=O)CC2c2ccccc2)on1 (centres undefined) | . | . | / | . | . | .
Cc1ccc(/C=C/C(=O)N2CCN(Cc3ccccc3)CC2)o1 | . | . | . | . | . | .
Cc1cc(Cl)ccc1C(=O)C1CCCN(C(=O)c2ccsc2)C1 (centres undefined) | . | . | / | / | / | /
Cc1ccc(C(=O)OC(C)C(=O)c2cc(C)c(C)cc2C)o1 (centres undefined) | . | . | . | 20 | ? | .
COC(=O)c1ccc(NC(=O)C2CCCO2)cc1 (centres undefined) | ? | ? | ? | 38 | . | 35
CC(=O)c1c(C)[nH]c(C(=O)OCC(=O)Nc2cccc(S(=O)(=O)N(C)C)c2)c1C | . | . | ? | . | ? | .
CCn1c(C)nc2cc(C(=O)NNS(=O)(=O)c3ccccc3F)ccc21 | ? | . | . | . | . | .
COc1ccccc1CNC(=O)c1cccc(C)c1[N+](=O)[O-] | . | . | . | . | . | .
COC(=O)c1ccccc1NC(=O)NC1CCC(C)CC1 (centres undefined) | / | / | . | 16 | . | 34
SMILES | MARV entry inh | LASV entry inh | Pf growth 96h | Cycloheximide cs | Pf growth 48h | Shiga toxin inh
CCN1C(=O)CS/C1=C(\C#N)S(=O)(=O)c1ccccc1 | . | . | . | . | . | .
Cc1ccc(NC(=O)c2cc([N+](=O)[O-])ccc2N2CCOCC2)cc1S(=O)(=O)N(C)C | ? | . | . | . | . | .
COCCN(C(=O)CSCc1ccccc1)c1c(N)n(Cc2ccccc2)c(=O)[nH]c1=O | ? | ? | . | . | . | .
Brc1ccc2nc(-c3ccncc3)c(NC3CCCC3)n2c1 | . | ? | . | . | ? | .
COc1ccc(-c2oc(NC(=O)CSc3ncn[nH]3)c(C#N)c2-c2ccc(OC)cc2)cc1 | . | . | ? | . | ? | .
O=C(NC1CCCC1)[C@@H]1CSC2c3ccccc3C(=O)N21 (some centres undefined) | / | / | . | . | . | .
O=C(O)c1cccc(-c2nc3ccccc3[nH]2)c1 | 0.35µM | 1.4µM | 2.3µM | 27 | . | 32
Cc1ccc(S(=O)(=O)c2cc(O)ccc2O)cc1C | / | / | . | . | . | .
Nc1c2c(nc3sc4c(c13)CCCCC4)CCCCC2 | ? | ? | . | 51 | . | 59
Oc1ccc(N2CCN(C(=S)NCCc3ccccc3)CC2)cc1 | ? | ? | . | 23.6 | ? | .
Cc1ccc(/C(N)=N/OC(=O)c2ccc(F)cc2)cc1 | ? | ? | ? | 49 | . | 91
CC(CCc1ccc(O)cc1)NCCc1ccc(O)c(O)c1 (centres undefined) | ? | ? | 1.5µM | . | ? | .
COC(=O)CN1C(=O)CSc2ccc(S(=O)(=O)Nc3ccc(C)c(Cl)c3)cc21 | / | . | / | / | / | /
CCOc1ccc(C(=O)Nc2ccc3nc(SCCOc4ccccc4)sc3c2)cc1 | . | . | / | / | / | /
O=C(Nc1ccc(N2CCN(CCOc3ccc(Cl)cc3)CC2)c(C(=O)O)c1)c1ccc(F)cc1 | / | . | / | / | / | /
COCCN1CC(=O)N2C(c3cccc(C)c3)c3[nH]c4ccccc4c3C[C@H]2C1=O (some centres undefined) | / | / | 12µM | . | 13µM | .
COc1ccc(C(=O)Nc2ccc(NC(=O)c3ccccc3OC)nc2)cc1 | ? | . | . | . | . | .
CCCCN1C(=O)C(=O)N(c2ccccc2)C1=S | . | . | . | 67 | . | +
CC(=O)NCCc1nc2cc(NC(=O)c3cccs3)ccc2n1C | . | . | . | . | . | .
Cc1ccc(Cn2c(=N)c(C#N)cc3c(=O)n4cccc(C)c4nc32)cc1 | / | / | 15µM | . | . | .
O=C(c1cc(-c2ccc(Cl)cc2)nc2ccccc12)N1CCOCC1 | . | . | . | / | ? | /
CCOC(=O)c1c(C)[nH]c(C)c1S(=O)(=O)N1CCN(c2ccc(F)cc2)CC1 | / | / | 8.28µM | . | . | .
O=C(NN1C(=O)c2ccccc2NC1c1ccc([N+](=O)[O-])o1)c1ccccc1 (centres undefined) | ? | ? | ? | . | . | .
CCCC(=O)Nc1ccccc1NC(=O)c1ccc2c(c1)OCO2 | / | / | . | . | . | .
O=[N+]([O-])c1nn(-c2ccc3c(c2)OCCO3)n(O)c1=NC1CCCC1 | . | . | . | 32 | / | 42
SMILES | MARV entry inh | LASV entry inh | Pf growth 96h | Cycloheximide cs | Pf growth 48h | Shiga toxin inh
O=C1N(c2ccccc2)C(c2cccnc2)N2CCCN12 (centres undefined) | . | ? | . | . | . | .
O=C(O)CCC(NS(=O)(=O)c1ccc(-c2ccccc2)cc1)C(=O)O (centres undefined) | . | . | ? | . | / | .
Cc1ccccc1C(=O)/C=C1/c2ccccc2CC(C)(C)N1C | . | . | ? | . | ? | .
CCOc1ccc(C(=O)Cc2cc3cccc(OC)c3oc2=O)cc1 | . | . | . | . | . | .
O=C(O)c1ccccc1C(=O)Nc1ccc(S(=O)(=O)Nc2nccs2)cc1 | / | / | . | / | . | /
CCOC(=O)C1=C(C)N=C2SC=C(C)N2C1c1ccc(OC)cc1 (centres undefined) | 5µM | ? | . | . | . | .
CN(C)S(=O)(=O)c1cccc(C(=O)Nc2ccc(Cl)cn2)c1 | ? | . | ? | 51 | / | 50
CCS(=O)(=O)N1CCc2cc(C(=O)N3CCN(c4ccccc4)CC3)ccc21 | . | . | / | / | / | /

Bioassay records: PubChem, National Center for Advancing Translational Sciences (NCATS)
